# Test results: the supplement of paper PMC8253809
# Test system: DIPGX29 (H3.3 K27M diffuse intrinsic pontine glioma line)
# Experiment: growth inhibition (% activity, log2 RLU normalised to DMSO / staurosporine); higher = more growth inhibition
# Settings: 33 µM
# Method in brief: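 Approved drugs were tested in triplicate at a single final concentration of about 33 μM for 7 days at 37 °C, 5% CO2, on pHGG cell lines and H9-derived neural stem cells. Readout was CellTiter-Glo luminescence, log2-transformed and scaled per plate to % activity between solvent and positive control wells. The median over replicates gives the growth-inhibition value.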
row,Compound,growth inhibition
1,C[N+](C)(C)CCCCCCCCCC[N+](C)(C)C,0.486%
2,CC(=O)O[C@H]1C[C@@H]2CC[C@@H]3[C@H](CC[C@@]4(C)[C@H]3C[C@H]([N+]3(C)CCCCC3)[C@@H]4OC(C)=O)[C@@]2(C)C[C@@H]1[N+]1(C)CCCCC1,-1.09%
3,CN(C)C(=O)Oc1ccc[n+](C)c1,0.471%
4,CN1c2ccccc2C(NCCCCCCC(=O)O)c2ccc(Cl)cc2S1(=O)=O (stereo not drawn),-1.12%
5,O=c1[nH]c2ccccc2n1CCCN1CCC(n2c(=O)[nH]c3cc(Cl)ccc32)CC1,1.24%
6,C[N+]1(C)CCCC(OC(=O)C(O)(c2ccccc2)c2ccccc2)C1 (stereo not drawn),-0.577%
7,CNC1CC(N)C(O)C(OC2OC(CO)C(O)C3OC4(OC(C(N)CO)C(O)C(O)C4O)OC23)C1O (stereo not drawn),4.68%
8,CN1C(=O)CCS(=O)(=O)C1c1ccc(Cl)cc1 (stereo not drawn),0.502%
9,CN(C)C(=O)Oc1cccc([N+](C)(C)C)c1,-3.32%
10,CCC1=C[C@H]2CN3CCc4c([nH]c5ccccc45)[C@](C(=O)OC)(C2)[C@H]13,-4.07%
11,NCC(O)c1ccc(O)cc1 (stereo not drawn),-0.0577%
12,CCCN1C[C@H](CSC)C[C@@H]2c3cccc4[nH]cc(c34)C[C@H]21,-0.00648%
13,CN1C(=O)COc2c(C(=O)NC3CN4CCC3CC4)cc(Cl)cc21 (stereo not drawn),2.11%
14,Cn1c(CCCC(=O)O)nc2cc(N(CCCl)CCCl)ccc21,3.01%
15,CC(=O)OC12COC1CC(O)C1(C)C(=O)C(O)C3=C(C)C(O)CC(O)(C(OC(=O)c4ccccc4)C21)C3(C)C (stereo not drawn),7.46%
16,CC(=O)OC1CN2CCC1CC2 (stereo not drawn),-0.533%
17,CC[C@@]1(O)C(=O)OCc2c1cc1n(c2=O)Cc2cc3ccccc3nc2-1,11.8%
18,C/C=C(\C)C(=O)N[C@@H](c1ccccc1)[C@@H](O)C(=O)O[C@H]1C[C@@]2(O)[C@@H](OC(=O)c3ccccc3)[C@@H]3[C@]4(OC(C)=O)CO[C@@H]4C[C@H](O)[C@@]3(C)C(=O)[C@H](OC(C)=O)C(=C1C)C2(C)C,11.3%
19,CCOC(=O)c1cncn1[C@H](C)c1ccccc1,1.12%

row,Compound,growth inhibition
1,O=C(O[C@H]1C[C@H]2CC[C@@H](C1)[N+]21CCCC1)C(O)(c1ccccc1)c1ccccc1,-4.33%
2,NCCc1c[nH]c2ccc(O)cc12,-2.73%
3,CCC1(c2ccc(N)cc2)CCC(=O)NC1=O (stereo not drawn),-0.867%
4,N.N.[Cl][Pt][Cl],-1.13%
5,C[N+]1(C)[C@@H]2C[C@@H](OC(=O)[C@H](CO)c3ccccc3)C[C@H]1[C@@H]1O[C@@H]12,-0.834%
6,CN1C2CC(O)CC1C1OC12 (stereo not drawn),-2.42%
7,C=CC[C@]1(O)CC[C@H]2[C@@H]3CCC4=CC(=O)CCC4=C3C=C[C@@]21C,1.35%
8,CCC(COC(=O)c1cc(OC)c(OC)c(OC)c1)(c1ccccc1)N(C)C (stereo not drawn),7.04%
9,CCCCCCCCCCCCCCCC[n+]1ccccc1,59.1%
10,CC[C@@H](C(N)=O)N1CCCC1=O,1.34%
11,Cc1cc(O)ccc1Cl,-0.668%
12,OC(c1ccccc1)(c1ccccc1)C1CCNCC1,0.581%
13,Cc1cccc(C)c1NC1=NCCCS1,-3.36%
14,COc1ccc(C(=O)N2CCCC2=O)cc1,0.75%
15,N[C@@H]1C[C@H]1c1ccccc1.N[C@H]1C[C@@H]1c1ccccc1,1.4%
16,COC(=O)C1=CCCN(C)C1,2.02%
17,C=CCN.ClCC1CO1 (stereo not drawn),0.23%
18,O=P1(NCCCl)OCCCN1CCCl (stereo not drawn),-2.21%
19,CN(C)C1C(=O)C(C(N)=O)=C(O)C2(O)C(=O)C3=C(O)c4c(O)cccc4C(C)(O)C3CC12 (stereo not drawn),-1.53%
